Most compounds without a hit are left out; they make up all but 5.7% or so of the library.
AHR activator: activates the human aryl hydrocarbon receptor; actives 2.5% (n = 320,000); AID 2796; activation, % at 5 µM; AHR-responsive luciferase reporter cells, luminescence; in the data active means activation above about 47%;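 further: 0% = vehicle wells and 100% = reference agonist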
hcDAF12 agonist: activates DAF-12 receptor from parasite H. contortus. actives 1.4% (n = 370,000). activation, % at 6.8 µM. AID 652067. HEK293 hcDAF-12 lit1-tk-luc reporter, luminescence; 0% DMSO, 100% Δ7-dafachronic acid;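 active means activation above the mean of all tested compounds plus 3 SD, cut at about 5.5% in these data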;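 further: 100% = response to 3 µM Δ7-dafachronic acid high control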
DAX1 inh-1: DAX1 (NR0B1) inhibition, primary screen; HEK293T StAR-luciferase reporter, SF-1/DAX-1 repression relief; inhibition, % at 6.8 µM; actives 1.1% (n = 370,000); AID 652010;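 active means inhibition above the mean over all tested compounds plus 3 SD, cut at about 3.6% in these data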;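 further: 0% = DAX-1 cells with DMSO and 100% = cells lacking DAX-1 with DMSO; higher inhibition means more luminescence from relief of DAX-1 repression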
hgDAF-12 ag: hgDAF-12 agonism, primary luciferase screen; AID 687014; HEK293 GAL4-hgDAF12 UAS-luciferase reporter, agonist luminescence; normalized to butyrate control; activation, % at 6.8 µM; actives 1.8% (n = 370,000);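 active means activation above a cutoff set at the mean of all screened compounds plus 3 SD, cut at about 10% in these data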;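 further: 0% = DMSO wells and 100% = sodium butyrate wells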
ssDAF12 agonist: activates DAF-12 receptor from parasite S. stercoralis; HEK293 ssDAF-12/GRIP1 lit1-tk-luc reporter, luminescence; % of 3 µM dafachronic acid response; activation, % at 6.8 µM; actives 1% (n = 370,000);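 active means activation above the mean over all tested compounds plus 3 SD, cut at about 0.9% in these data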;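 further: 0% = DMSO-only wells and 100% = 3 µM delta7-dafachronic acid wells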
DAX1 inh-2: NR0B1 (DAX1) inhibition. inhibition, % at 6.75 µM. P51843. HEK293 Gal4-DAX1 luciferase reporter, luminescence. actives 0.99% (n = 340,000). AID 504766;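 active means inhibition above the mean over all tested compounds plus 3 SD, cut at about 4.2% in these data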;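 further: 0% = DAX1-transfected cells with DMSO and 100% = empty-vector control cells with DMSO; inhibition shows as a rise in luminescence from relieved DAX1 repression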
DAX1 conf: confirmation of human DAX1 (NR0B1) inhibitors; shares compounds with DAX1 inh-1; HEK293T StAR-promoter luciferase reporter, SF-1/DAX-1 repression; inhibition, % at 6.8 µM; actives 87% (n = 2,400); AID 652134;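 active means inhibition above the average of every tested compound plus 3 SD, cut at about 3.8% in these data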;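 further: 0% = DAX-1 cells with DMSO and 100% = no DAX-1 control cells with DMSO; active compounds raise luminescence by relieving repression of the StAR reporter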
SF1 AF2mut Luc: counter-screen for DAX1 inhibitors: nonselective inhibitors with SF-1 AF2 mutant. shares compounds with DAX1 inh-1. HEK293 StAR-luciferase, luminescence. inhibition, % at 6.8 µM. actives 78% (n = 2,400). AID 652136;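 active means inhibition above the mean of all tested compounds plus 3 SD, cut at about 3% in these data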;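 further: 0% = DAX-1 transfected cells with DMSO and 100% = cells without DAX-1 with DMSO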
LXR ag: activates human LXR-beta, counter-screen for hcDAF-12 agonists. HEK293 Gal4-LXR tk-luc reporter, luminescence, 24 h; normalized: DMSO 0%, positive control 100%. activation, % at 6.8 µM. shares compounds with hcDAF12 agonist. 3,400 tested, under 10 active;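 active means mean percent activation of the reporter above a cutoff set as the average over tested compounds plus their standard deviation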
Target sequence (P55055 whole entry, looked up, the tested form may be a part): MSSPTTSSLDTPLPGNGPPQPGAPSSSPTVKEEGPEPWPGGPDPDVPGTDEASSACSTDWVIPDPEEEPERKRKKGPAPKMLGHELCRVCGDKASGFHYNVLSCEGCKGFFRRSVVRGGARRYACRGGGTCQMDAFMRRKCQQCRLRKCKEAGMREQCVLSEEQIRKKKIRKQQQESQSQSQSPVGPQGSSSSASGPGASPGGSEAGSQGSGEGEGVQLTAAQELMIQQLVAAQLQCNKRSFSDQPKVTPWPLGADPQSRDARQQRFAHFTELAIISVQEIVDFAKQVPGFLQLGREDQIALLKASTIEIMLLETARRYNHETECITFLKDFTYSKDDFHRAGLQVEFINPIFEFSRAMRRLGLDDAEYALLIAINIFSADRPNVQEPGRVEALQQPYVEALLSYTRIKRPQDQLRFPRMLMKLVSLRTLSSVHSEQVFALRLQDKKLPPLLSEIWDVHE
hcDAF12 conf: hcDAF-12 agonism, confirmation assay | HEK293 hcDAF-12 lit1-tk-luc reporter, luminescence; % of Δ7-dafachronic acid response | AID 743032 | shares compounds with hcDAF12 agonist | actives 61% (n = 3,400) | activation, % at 6.8 µM;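 active means mean activation across triplicate tests above the threshold derived from the earlier primary screen, cut at about 5.5% in these data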;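 further: 0% = DMSO only wells and 100% = 3 µM Δ7-dafachronic acid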
Numbers without * were called inactive; . = not tested or not shown.

SMILES	AHR activator	hcDAF12 agonist	DAX1 inh-1	hgDAF-12 ag	ssDAF12 agonist	DAX1 inh-2	DAX1 conf	SF1 AF2mut Luc	LXR ag	hcDAF12 conf
COc1ccccc1NS(=O)(=O)c1cccc(C(=O)OCC(=O)Nc2cc(C)on2)c1	0.7	1.2	-0.2	-1.2	-1.1	-1.2	.	.	.	.
O=S(=O)(Nc1cccc(-c2ccc(N3CCCCCC3)nn2)c1)c1ccccc1F	8.3	4.0	5.8*	3.6	-0.7	0.8	6.1*	1.9	.	.
COc1ccccc1NC(CC(=O)c1ccccc1)C(=O)OCC(=O)c1ccc(C)c(C)c1 (configuration not stated)	8.1	17.5*	7.8*	22.2*	3.3*	3.0	21.2*	8.1*	1.5	11.9*
COc1cc(C=NNc2ccccc2[N+](=O)[O-])cc(OC)c1OC	.	2.4	1.4	2.1	-1.0	1.4	.	.	.	.
Cc1ccc(N=Cc2nc(/C=C/c3cccc([N+](=O)[O-])c3)oc2O)cc1	-0.2	-1.2	0.1	-0.3	-1.0	0.1	.	.	.	.
CNC(=O)COC(=O)c1cc(F)c(F)cc1Cl	-1.0	0.8	0.3	0.4	-1.2	0.0	.	.	.	.
Cc1cc(SCC(=O)NCCN2C(=O)CSC2=O)nc2c(C)cccc12	29.6	0.3	-0.6	0.4	-1.3	-1.3	.	.	.	.
Cc1cc2oc(C(=O)Nc3nonc3C)c(C)c2cc1C	-3.4	3.7	7.8*	8.4	-0.7	1.6	13.4*	7.2*	.	.
Cc1ccc2nc(CSc3nc(C)ccc3C#N)[nH]c2c1	-6.4	18.8*	6.0*	18.3*	1.4*	-0.1	15.5*	6.2*	2.4	26.3*
O=C(Nc1cccc(O)c1)C(=O)Nc1ccccn1	-0.6	8.2*	6.1*	8.7	-0.3	-2.3	10.0*	5.6*	1.2	4.2
COc1c2ccoc2c(OC)c2oc(=O)ccc12	4.1	-2.7	-0.1	3.8	-1.7	-1.0	.	.	.	.
O=C(NC1=NCCS1)c1cc2ccccc2o1	23.1	7.0*	5.3*	11.0*	0.6	-1.1	11.4*	7.2*	1.0	6.2*
O=C(COC(=O)c1cccs1)Nc1ccc(Cl)cn1	0.3	0.5	1.4	3.4	-1.1	0.3	.	.	.	.
Cc1ccc2nc(Cl)c(/C=N/Nc3ccc(C(=O)O)cc3)cc2c1	21.8	15.4*	11.3*	24.8*	3.0*	-0.4	24.9*	8.6*	2.5	16.4*
COc1ccc(-c2cc3ccccc3c(=O)o2)cc1	.	12.2*	7.7*	25.3*	2.2*	.	13.3*	6.6*	2.2	11.0*
Cc1ccc(C(=O)NC(=S)Nc2ccc(N3CCOCC3)cc2)c(C)c1	1.2	-0.7	-0.2	-1.5	-0.3	0.2	.	.	.	.
COc1ccc(C(=O)NCCSc2ccccc2)cc1	5.8	7.4*	5.1*	11.9*	0.4	-1.2	12.3*	5.2*	1.5	6.5*
COc1ccc(CNC(=O)C2CC(O)CN2C(=O)Nc2ccccc2)cc1 (configuration not stated)	.	-1.3	0.6	-1.9	-1.1	-0.8	.	.	.	.
Cc1ccc(N/C=C/C(=O)c2cccs2)cc1	1.5	10.2*	8.3*	22.2*	1.4*	-3.5	6.3*	1.7	1.7	13.7*
Cc1ccccc1Cc1c(C)nc2ncnn2c1C	-3.1	-2.4	-0.7	1.6	-1.1	-1.0	.	.	.	.
Cc1oc(-c2ccccc2)cc1C(=O)Nc1ccccc1	40.1	1.5	-0.4	4.9	-1.1	-1.5	.	.	.	.

Screens as filed in PubChem.
